Values without a mark were called inactive. The source made the active and inactive calls.
test: PSAC antagonists in infected red cells, primary screen, cell-based, P. falciparum Indochina, OD700, 2 h (AID 1155);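 note: lysis reports solute entry through the parasite surface anion channel PSAC; channel blockers reduce lysis of infected cells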; settings: P. falciparum Indochina infected erythrocytes, osmotic lysis OD700; higher = more signal, called active from +8 up or from −8 down

| SMILES | z-score |
| --- | --- |
| COc1cc(CO)cc(I)c1O[C@H]1C=C(C(=O)NCCO)C[C@@H](NCc2ccccc2F)[C@@H]1O | 4.37 |
| CCCNC(=O)[C@@]1(c2ccc([N+](=O)[O-])cc2)CC(=O)N(C2CCCCC2)[C@@H]1c1ccc(CO)cc1I | 3.4 |
| CCOC(=CC(=O)OC)CC(O)c1cccc(Cl)c1 (stereo not drawn) | 0.101 |
| Cc1ccc(S[C@]2(C(=O)NC(C)C)CC(=O)N(Cc3ccccc3C(F)(F)F)[C@@H]2c2ccc(CO)cc2I)cc1 | 0.141 |
| CO[C@H]1O[C@H](CO)[C@@H](OC(=O)c2ccc(Br)cc2)[C@@H]2OC(=O)[C@@H](Cc3ccc4ccccc4c3)C/C=C/C[C@H](Cc3ccc4ccccc4c3)C(=O)O[C@@H]12 | -0.503 |
| COC(=O)[C@@]1(Cc2ccc(OC)cc2)[C@H]2c3cc(C(=O)N(C)C)n(Cc4nc5ccccc5[nH]4)c3C[C@H]2CN1C(=O)c1ccccc1 | 0.724 |
| COCCCNC(=O)[C@]1(Cc2ccccc2N=[N+]=[N-])N=C(c2ccc(OCCCO)cc2)O[C@@H]1c1ccccc1N=[N+]=[N-] | 28.7 (active) |

test: osmotic lysis modulators in infected erythrocytes, primary screen, PSAC antagonist project, cell-based, P. falciparum Indochina, OD700, 3 h (AID 1156); settings: higher = more signal, called active from +8 up or from −8 down

| SMILES | z-score |
| --- | --- |
| CC(C)C(=C=CC[C@H](O)c1ccc(OCCO)cc1)C[C@H](O)c1cc(Cl)cc(Cl)c1O | 1.44 |
| C=C(COC)/C(=C/C[C@@H](OC(=O)c1ccncc1)c1ccc(OCCO)cc1)c1cnc2ccccc2c1 | 1.59 |
| CC(C)CN1C(=O)[C@@]2(c3ccc([N+](=O)[O-])cc3)CC(=O)N(CC34CC5CC(CC(C5)C3)C4)[C@@H]2c2ccc(CO)cc21 | 0.0846 |
| C=C(CCCC)/C(=C/C[C@@H](OC(C)=O)c1ccc(CO)o1)c1cc(C(=O)OC)ccc1OC | 1.3 |
| C=C(C(=O)CC[C@H](OC(=O)c1cccnc1)c1ccc(CO)o1)C(C)C | -0.158 |
| CCOc1cc(C(O)C2C=CC3C(=O)N(C4CCCCC4)C(=O)C3N2Nc2ccc(OC)cc2)ccc1O (stereo not drawn) | 1.04 |
| CN(C)CCCNC(=O)[C@@H]1c2ccccc2C(=O)N(CC23CC4CC(CC(C4)C2)C3)[C@H]1c1ccc(CO)cc1 | 0.648 |
| NC(=O)N1C(=O)C2C(C1=O)C1C=C(CCCO)C2C(c2cccs2)N1Cc1cc2c(cc1Br)OCO2 (stereo not drawn) | 0.865 |
| [N-]=[N+]=NCc1ccccc1[C@H]1OC(c2ccc(OCCCO)cc2)=N[C@@]1(CCS(=O)(=O)c1ccccc1)C(N)=O | 1.56 |
| CC(C)(C)OC(=O)CC[C@]1(C(=O)O)N=C(c2ccc(OCCCO)cc2)O[C@H]1c1ccccc1 | -0.0867 |
| COc1ccc([Si](C)(C)[C@@H]2[C@@H](CCO)O[C@]3(C(=O)N(Cc4cccc(N5C(=O)c6cccc7cccc5c67)c4)c4ccccc43)[C@H]2C)cc1 | -0.0486 |
| COC1(C)CN(Cc2ccccc2Br)[C@H](/C=C/c2ccccc2)[C@H](Cc2ccccc2)O1 (stereo partly drawn) | 0.911 |
| CN(C)C(=O)[C@@]1(Cc2ccccc2N=[N+]=[N-])COC(c2ccc(OCCCO)cc2)=N1 | 3.43 |
| CC(C)N1CC=CC23O[C@@H]4C=CCCOC(=O)C4[C@H]2C(=O)N(CCO)[C@@H]3C1=O (stereo partly drawn) | 1.03 |
| C=C[C@@H](C)[C@H](OC(=O)Nc1ccc(SC)cc1)c1ccc(OCCO)cc1 | 3.4 |
| COC(=O)[C@@]1(Cc2ccc(OC)cc2)[C@H]2c3cc(C(=O)N(C)C)n(CCc4c[nH]c5ccc(O)cc45)c3C[C@H]2CN1C(=O)c1ccccc1 | 0.396 |
| COc1cc2c(cc1OC)CN(C(=O)[C@H]1[C@@H]3C(=O)O[C@@H](c4ccccc4)[C@@H](c4ccccc4)N3[C@@H](c3ccc(OCCO)cc3)[C@]13C(=O)Nc1ccc(C#CCCO)cc13)CC2 | 0.796 |
| COc1cc(CO)cc(I)c1O[C@H]1C=C(C(=O)NCCO)C[C@@H](N(CC2CCCCC2)C(=O)c2ccc(C(F)(F)F)cc2)[C@@H]1O | 1.69 |
| COC(=O)[C@@]1(Cc2ccc(F)cc2)[C@H]2c3cc(C(=O)N4CCCC4)n(CCc4c[nH]c5ccc(OC)cc45)c3C[C@H]2CN1C(=O)c1ccccc1 | 0.217 |
| COCC(=C=CC[C@H](O)c1ccc(OCCO)cc1)C[C@H](O)COCc1ccccc1 | 0.103 |
| CC=CC(O)C1C=CC2C(=O)N(C)C(=O)C2N1N1CCCCC1 (stereo not drawn) | -0.343 |
